Experimental data taken from the supplement of paper PMC11219838.
A number with no mark means an inactive call.

Columns and labels:
Conditions in all cases: 60 µM; 5 days; temperature: 20 °C
[1] = test system: Meloidogyne hapla J2; test: proportion of mobile M. hapla J2 relative to DMSO control (fraction of DMSO control); higher = more viable, less nematicidal, active = 0.7 or less
In short: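 About 25 M. hapla J2 were added per 96-well well in distilled water, and compound was pinned to 60 µM final (0.6% v/v DMSO). Sealed plates were shaken at 200 rpm for 5 days at 20 °C, then 2 µL 1 M NaOH was added before microscopic mobility scoring. Mobility was divided by the mean of eight DMSO wells on the same plate, and two biological replicates were averaged.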

[2] = test system: Caenorhabditis elegans dauer (daf-2(e1370)); test: proportion of mobile C. elegans dauer larvae relative to DMSO control (fraction of DMSO control); higher = more viable, less nematicidal, active = 0.63 or less; extreme values may be limits of the assay
In short: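 The proportion of mobile worms, relative to DMSO wells, was scored by dissection microscope and averaged over two biological replicates. Worms were C. elegans dauers, about 20 per well in liquid NGM in 96-well plates, generated from synchronized larvae on MYOB plates with E. coli OP50 at 25 °C for 48 h. They were treated with compound pinned to 60 µM final (0.6% v/v DMSO) and kept in sealed plates shaken at 200 rpm for 5 days at 20 °C.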

[3] = test system: Ditylenchus dipsaci; test: proportion of mobile D. dipsaci (mixed stage) relative to DMSO control (fraction of DMSO control); higher = more viable, less nematicidal, active = 0.86 or less; extreme values may be limits of the assay
In short: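 D. dipsaci were grown on pea plants in Gamborg B-5 agar and extracted through a filter funnel into water, and about 20 worms were added per 96-well well in distilled water. Compound was pinned to 60 µM final (0.6% v/v DMSO), and sealed plates were shaken at 200 rpm for 5 days at 20 °C. After 2 µL 1 M NaOH was added, mobile worms were scored microscopically. Mobility was expressed relative to DMSO controls and averaged over two biological replicates.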

| SMILES | proportion of mobile M. hapla J2 [1] | proportion of mobile C. elegans dauer larvae [2] | proportion of mobile D. dipsaci [3] |
| --- | --- | --- | --- |
| CCCCSc1nnc(-c2ccc(Br)cc2)o1 | 1 | 0.5 (active) | 0.842 (active) |
| Clc1ccccc1-c1nc(-c2ccc3c(c2)OCO3)no1 | 0.983 | 1 | 1 |
| O=C(Nc1ccccc1-c1nc(-c2cccnc2)no1)c1ccc(Cl)cc1 | 0.98 | 1 | 1 |
| COc1cccc(CSc2nnc(-c3ccco3)n2C)c1 | 0.965 | 1 | 1 |
| COc1ccc(NC(=O)CSc2nnc(-c3ccccc3)o2)cc1 | 0.907 | 1 | 1 |
| COc1ccc(-c2noc(-c3ccc(Cl)cc3)n2)cc1 | 0.983 | 0.778 | 1 |
| Brc1ccc(-c2nc(-c3ccccc3)no2)cc1 | 1 | 1 | 1 |
| Clc1ccc(-c2noc(-c3ccccc3Br)n2)cc1 | 0.995 | 1 | 1 |
| CC1CCN(C(=O)CSc2nnc(-c3cccc(Cl)c3)o2)CC1 | 1.02 | 1 | 1 |
| Clc1ccc(OCc2nc(-c3ccc4c(c3)OCO4)no2)cc1 | 0.932 | 1 | 1 |
| Clc1ccccc1-c1noc(COc2ccc(Br)cc2)n1 | 1.05 | 1 | 1 |
| Brc1ccc(-c2noc(-c3ccco3)n2)o1 | 0.801 | 0.391 (active) | 1 |
| Clc1cc(Br)ccc1OCc1nc(-c2ccncc2)no1 | 0.953 | 0.929 | 1 |
| O=C(c1ccccc1-c1nc(-c2ccccc2)no1)N1CCCCC1 | 1.06 | 1 | 1 |
| Cc1ccc(-c2noc(COc3cc(C)cc(C)c3)n2)cc1 | 1.02 | 1 | 1 |
| CNC(=O)c1ccccc1-c1nc(-c2ccc(Cl)cc2)no1 | 0.985 | 1 | 1 |
| COc1ccccc1-c1nnc(SCC(=O)Nc2ccc(C)cc2)o1 | 1.03 | 1 | 0.885 |
| O=C(CSc1nnc(-c2ccco2)o1)NC1CCCCC1 | 0.824 | 1 | 1 |
| Cc1ccc(SCc2nc(-c3ccccc3)no2)cc1 | 1.14 | 1 | 1 |

| SMILES | proportion of mobile M. hapla J2 [1] | proportion of mobile C. elegans dauer larvae [2] | proportion of mobile D. dipsaci [3] |
| --- | --- | --- | --- |
| c1ccc2c(OCc3nc(-c4ccncc4)no3)cccc2c1 | 0.979 | 1 | 1 |
| CCOc1nc(-c2ccc(C)cc2)ccc1-c1noc(CC)n1 | 0.667 (active) | 1 | 1 |
| COc1ccc(-c2noc(COc3ccc(Cl)cc3C)n2)cc1 | 0.94 | 1 | 1 |
| Cc1ccc(-c2nc(-c3cccc(C(F)(F)F)c3)no2)cc1 | 1.04 | 1 | 1 |
| COc1cccc(-c2noc(-c3ccccc3C)n2)c1 | 1.06 | 1 | 1 |
| Cc1ccc(NC(=O)CSc2nnc(-c3ccccc3)o2)c(C)c1 | 0.951 | 1 | 1 |
| Cc1cnnn1-c1ccc(-c2nc(-c3ccc(Cl)cc3)no2)cc1 | 0.963 | 1 | 1 |
| Cc1ccccc1OCc1nc(-c2ccccc2)no1 | 0.821 | 1 | 1 |
| Cc1ccc(OC(C)c2nc(-c3ccncc3)no2)cc1C (centres undefined) | 0.995 | 1 | 1 |
| Brc1ccc(-c2noc(-c3cccs3)n2)cc1 | 0.884 | 0.383 (active) | 1 |
| COc1ccc(Cl)cc1-c1noc(-c2cccc(C)c2)n1 | 1.05 | 1 | 1 |
| Fc1ccc(-c2noc(COc3ccccc3)n2)cc1 | 1.07 | 0.5 (active) | 1 |
| CCC(=O)Nc1ccccc1-c1nc(-c2cccnc2)no1 | 1.02 | 1 | 1 |
| COc1cccc(-c2noc(-c3ccc(Cl)cc3)n2)c1 | 0.983 | 0.562 (active) | 1 |
| CCCc1ccc(-c2nc(-c3cccnc3)no2)cc1 | 1.08 | 0.926 | 0.562 (active) |
| O=C(CSc1nnc(-c2ccc(Cl)cc2Cl)o1)Nc1ccccn1 | 0.838 | 1 | 1 |
| COc1nc(-c2ccccc2)ccc1-c1noc(-c2ccco2)n1 | 0.685 (active) | 1 | 1 |
| COc1ccccc1-c1nc(-c2ccc(C)cc2)no1 | 1.01 | 1 | 1 |
| COc1ccc(-c2noc(COc3ccccc3C)n2)cc1 | 1.03 | 1 | 1 |
